Reference: PubChem BioAssay AID1159580 (chemical genetic matrix, 2015)
In all, about 5,500 compounds went through this assay and about 2,000 (36%) were called active. Roughly 18% stayed inconclusive and do not appear here. Rule as the data show it: active = normalized growth mostly below about 0.91 (no sharp cut-off); inconclusive = no clear call, values can overlap the other calls; inactive = mostly above about 0.92. The list shows a part of the results.

Assay: chemical genetic growth profiling, strain panel (AID 1159580);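 also: tested at 20 µM; growth read once vehicle control cultures reached saturation at 30 °C; 1 = growth at the plate median or of vehicle wells; lower values mean less growth of the strain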
Settings: growth OD
[1] = S. cerevisiae deletion strains, locus YAR019C, strain CDC15, stronger effect = lower value
[2] = S. cerevisiae deletion strains, locus YBL105C, strain PKC1, stronger effect = lower value
[3] = S. cerevisiae deletion strains, locus YBR135W, strain CKS1, stronger effect = lower value
[4] = S. cerevisiae deletion strains, locus YBR136W, strain MEC1, stronger effect = lower value
[5] = S. cerevisiae deletion strains, locus YBR160W, strain CDC28, stronger effect = lower value
[6] = S. cerevisiae deletion strains, locus YDL017W, strain CDC7, stronger effect = lower value
[7] = S. cerevisiae deletion strains, locus YDL028C, strain MPS1, stronger effect = lower value
[8] = S. cerevisiae deletion strains, locus YDL101C, strain DUN1, stronger effect = lower value
[9] = S. cerevisiae deletion strains, locus YDL108W, strain KIN28, stronger effect = lower value
[10] = S. cerevisiae deletion strains, locus YDL132W, strain cdc53, stronger effect = lower value
[11] = S. cerevisiae deletion strains, locus YDL214C, strain PRR2, stronger effect = lower value
[12] = S. cerevisiae deletion strains, locus YDR052C, strain DBF4, stronger effect = lower value
[13] = S. cerevisiae deletion strains, locus YDR054C, strain cdc34, stronger effect = lower value
[14] = S. cerevisiae deletion strains, locus YDR226W, strain ADK1, stronger effect = lower value
[15] = S. cerevisiae deletion strains, locus YDR477W, strain SNF1, stronger effect = lower value
[16] = S. cerevisiae deletion strains, locus YER123W, strain YCK3, stronger effect = lower value
[17] = S. cerevisiae deletion strains, locus YER133W, strain GLC7, stronger effect = lower value
[18] = S. cerevisiae deletion strains, locus YFL009W, strain cdc4, stronger effect = lower value
[19] = S. cerevisiae deletion strains, locus YFL029C, strain CAK1, stronger effect = lower value
[20] = S. cerevisiae deletion strains, locus YFR003C, strain YPI1, stronger effect = lower value
[21] = S. cerevisiae deletion strains, locus YFR019W, strain FAB1, stronger effect = lower value
[22] = S. cerevisiae deletion strains, locus YFR028C, strain CDC14, stronger effect = lower value
[23] = S. cerevisiae deletion strains, locus YGR040W, strain KSS1, stronger effect = lower value
[24] = S. cerevisiae deletion strains, locus YGR052W, strain FMP48, stronger effect = lower value
[25] = S. cerevisiae deletion strains, locus YGR092W, strain DBF2, stronger effect = lower value
[26] = S. cerevisiae deletion strains, locus YHR030C, strain SLT2, stronger effect = lower value
[27] = S. cerevisiae deletion strains, locus YHR079C, strain IRE1, stronger effect = lower value
[28] = S. cerevisiae deletion strains, locus YHR082C, strain KSP1, stronger effect = lower value
[29] = S. cerevisiae deletion strains, locus YHR205W, strain SCH9, stronger effect = lower value
[30] = S. cerevisiae deletion strains, locus YIL147C, strain SLN1, stronger effect = lower value
[31] = S. cerevisiae deletion strains, locus YJL095W, strain BCK1, stronger effect = lower value
[32] = S. cerevisiae deletion strains, locus YJL128C, strain PBS2, stronger effect = lower value
[33] = S. cerevisiae deletion strains, locus YJL157C, strain FAR1, stronger effect = lower value
[34] = S. cerevisiae deletion strains, locus YJR016C, strain ILV3, stronger effect = lower value
[35] = S. cerevisiae deletion strains, locus YJR066W, strain TOR1 (second series), stronger effect = lower value
[36] = S. cerevisiae deletion strains, locus YJR066W, strain TOR1, stronger effect = lower value
[37] = S. cerevisiae deletion strains, locus YKL048C, strain ELM1, stronger effect = lower value
[38] = S. cerevisiae deletion strains, locus YKL067W, strain YNK1, stronger effect = lower value
[39] = S. cerevisiae deletion strains, locus YKL101W, strain HSL1, stronger effect = lower value
[40] = S. cerevisiae deletion strains, locus YKL193C, strain SDS22, stronger effect = lower value
[41] = S. cerevisiae deletion strains, locus YKL203C, strain TOR2, stronger effect = lower value
[42] = S. cerevisiae deletion strains, locus YLR113W, strain HOG1, stronger effect = lower value
[43] = S. cerevisiae deletion strains, locus YLR133W, strain CKI1, stronger effect = lower value
[44] = S. cerevisiae deletion strains, locus YLR403W, strain SFP1, stronger effect = lower value
[45] = S. cerevisiae deletion strains, locus YML070W, strain DAK1, stronger effect = lower value
[46] = S. cerevisiae deletion strains, locus YMR205C, strain PFK2 (second series), stronger effect = lower value
[47] = S. cerevisiae deletion strains, locus YMR277W, strain FCP1, stronger effect = lower value
[48] = S. cerevisiae deletion strains, locus YNL006W, strain LST8, stronger effect = lower value
[49] = S. cerevisiae deletion strains, locus YNL020C, strain ARK1, stronger effect = lower value
[50] = S. cerevisiae deletion strains, locus YNL161W, strain CBK1, stronger effect = lower value
[51] = S. cerevisiae deletion strains, locus YNL183C, strain NPR1, stronger effect = lower value
[52] = S. cerevisiae deletion strains, locus YNL207W, strain RIO2, stronger effect = lower value
[53] = S. cerevisiae deletion strains, locus YNL222W, strain SSU72, stronger effect = lower value
[54] = S. cerevisiae deletion strains, locus YNL307C, strain MCK1 (second series), stronger effect = lower value
[55] = S. cerevisiae deletion strains, locus YOL136C, strain PFK27, stronger effect = lower value
[56] = S. cerevisiae deletion strains, locus YOR061W, strain CKA2, stronger effect = lower value
[57] = S. cerevisiae deletion strains, locus YOR119C, strain RIO1, stronger effect = lower value
[58] = S. cerevisiae deletion strains, locus YOR231W, strain MKK1, stronger effect = lower value
[59] = S. cerevisiae deletion strains, locus YOR329C, strain SCD5, stronger effect = lower value
[60] = S. cerevisiae deletion strains, locus YPL031C, strain PHO85, stronger effect = lower value
[61] = S. cerevisiae deletion strains, locus YPL153C, strain RAD53, stronger effect = lower value
[62] = S. cerevisiae deletion strains, locus YPL204W, strain HRR25, stronger effect = lower value
[63] = S. cerevisiae deletion strains, locus YPL209C, strain IPL1, stronger effect = lower value
[64] = S. cerevisiae deletion strains, locus YPL256C, strain CLN2, stronger effect = lower value
[65] = S. cerevisiae deletion strains, locus YPR025C, strain CCL1, stronger effect = lower value
[66] = S. cerevisiae deletion strains, locus YPR106W, strain ISR1, stronger effect = lower value
[67] = S. cerevisiae deletion strains, locus YPR111W, strain DBF20, stronger effect = lower value
[68] = S. cerevisiae deletion strains, strain NNK1, stronger effect = lower value
[69] = S. cerevisiae deletion strains, locus YAL013W, strain DEP1, stronger effect = lower value
[70] = S. cerevisiae deletion strains, locus YBR229C, strain ROT2, stronger effect = lower value
[71] = S. cerevisiae deletion strains, locus YDR150W, strain NUM1, stronger effect = lower value
[72] = S. cerevisiae deletion strains, locus YEL061C, strain CIN8, stronger effect = lower value
[73] = S. cerevisiae deletion strains, locus YGR078C, strain PAC10, stronger effect = lower value
[74] = S. cerevisiae deletion strains, locus YHR087W, strain rtc3, stronger effect = lower value
[75] = S. cerevisiae deletion strains, locus YJL187C, strain SWE1, stronger effect = lower value
[76] = S. cerevisiae deletion strains, locus YJR043C, strain POL32, stronger effect = lower value
[77] = S. cerevisiae deletion strains, locus YJR075W, strain HOC1, stronger effect = lower value
[78] = S. cerevisiae deletion strains, locus YLR039C, strain RIC1, stronger effect = lower value
[79] = S. cerevisiae deletion strains, locus YLR058C, strain SHM2 (second series), stronger effect = lower value
[80] = S. cerevisiae deletion strains, locus YLR085C, strain ARP6, stronger effect = lower value
[81] = S. cerevisiae deletion strains, locus YLR262C, strain YPT6, stronger effect = lower value
[82] = S. cerevisiae deletion strains, locus YML094W, strain GIM5, stronger effect = lower value
[83] = S. cerevisiae deletion strains, locus YMR219W, strain ESC1, stronger effect = lower value
[84] = S. cerevisiae deletion strains, locus YMR263W, strain SAP30, stronger effect = lower value
[85] = S. cerevisiae deletion strains, locus YNL153C, strain GIM3, stronger effect = lower value
[86] = S. cerevisiae deletion strains, locus YNL298W, strain CLA4 (second series), stronger effect = lower value
[87] = S. cerevisiae deletion strains, locus YNL322C, strain KRE1, stronger effect = lower value
[88] = S. cerevisiae deletion strains, locus YNR030W, strain Alg12, stronger effect = lower value
[89] = S. cerevisiae deletion strains, locus YPL055C, strain LGE1, stronger effect = lower value
[90] = S. cerevisiae deletion strains, locus YPL241C, strain CIN2, stronger effect = lower value
[91] = S. cerevisiae deletion strains, locus YPR135W, strain CTF4, stronger effect = lower value

Measured: normalized growth

S=C(N/N=C\c1ccc(Cl)cc1)N/N=C\c1ccc(Cl)cc1
active: [16] 0.477 | [25] 0.284 | [26] 0.64 | [33] 0.582 | [35] 0.448 | [38] 0.645 | [39] 0.714 | [42] 0.66 | [43] 0.693 | [45] 0.663 | [49] 0.576 | [54] 0.469 | [56] 0.618 | [61] 0.654 | [64] 0.686
inactive: [1] 0.957 | [2] 0.962 | [3] 0.962 | [4] 0.973 | [5] 0.969 | [6] 0.961 | [7] 0.959 | [8] 0.992 | [9] 0.967 | [10] 0.957 | [11] 0.77 | [12] 0.967 | [13] 0.944 | [14] 0.972 | [15] 0.81 | [17] 0.748 | [18] 0.952 | [19] 0.955 | [20] 0.965 | [21] 0.832 | [22] 0.963 | [23] 0.849 | [24] 0.779 | [27] 0.588 | [28] 0.817 | [29] 0.793 | [30] 0.966 | [31] 0.653 | [32] 0.991 | [34] 0.955 | [36] 0.596 | [37] 0.833 | [40] 0.961 | [41] 0.783 | [44] 0.738 | S. cerevisiae deletion strains, locus YMR001C, strain CDC5, stronger effect = lower value 0.965 | [46] 0.746 | [47] 0.953 | [48] 0.96 | [50] 0.963 | [51] 0.81 | [52] 0.955 | [53] 0.961 | S. cerevisiae deletion strains, locus YOL078W, strain AVO1, stronger effect = lower value 0.96 | [55] 0.75 | [57] 0.866 | [58] 0.697 | [59] 0.957 | [60] 0.688 | [62] 0.682 | [63] 0.967 | [65] 0.966 | [66] 0.972 | [67] 0.975 | [68] 0.984 | S. cerevisiae deletion strains, strain TSCII, stronger effect = lower value 0.955

NC(=S)N/N=C\c1cc(F)cc(F)c1
inactive: [69] 0.97 | [70] 1.01 | [8] 1.04 | [71] 0.96 | [72] 0.94 | [73] 0.998 | S. cerevisiae deletion strains, locus YGR229C, strain SMI1, stronger effect = lower value 0.944 | [26] 0.778 | [74] 1.08 | [75] 0.971 | [76] 0.98 | [77] 1.02 | [78] 1.05 | [79] 0.994 | [81] 1.04 | [82] 0.923 | [83] 0.999 | [84] 0.92 | [85] 0.976 | [87] 1.05 | [88] 0.922 | [89] 0.963 | [90] 0.933 | [91] 0.78 | S. cerevisiae strains, strain wild type, stronger effect = lower value 0.923
active: [80] 0.34 | S. cerevisiae deletion strains, locus YMR307W, strain GAS1, stronger effect = lower value 0.574 | [86] 0.761

NC(=S)N/N=C\c1ccc(F)c(Cl)c1
inactive: [70] 0.995 | [8] 0.972 | S. cerevisiae deletion strains, locus YDL134C, strain PPH21, stronger effect = lower value 0.992 | [71] 1 | [73] 0.988 | [74] 1.04 | [75] 0.981 | [76] 0.996 | [77] 1.04 | [78] 0.966 | [79] 0.996 | [81] 1.06 | [83] 0.999 | [84] 0.919 | S. cerevisiae deletion strains, locus YNL128W, strain TEP1, stronger effect = lower value 0.944 | [85] 0.961 | [87] 1.04 | [89] 0.849 | [90] 0.889 | [91] 0.655
active: [69] 0.921 | [72] 0.804 | [26] 0.605 | [80] 0.198 | [82] 0.759 | [86] 0.661 | [88] 0.811

Cc1cccc(Cl)c1/C=N\NC(N)=S
inactive: [2] 0.911 | [3] 0.904 | [11] 0.867 | [15] 0.765 | [16] 0.873 | [17] 0.805 | [21] 0.957 | [23] 0.8 | [24] 0.818 | [25] 0.79 | [27] 0.94 | [28] 0.893 | [29] 1.02 | [31] 0.934 | [32] 0.973 | [33] 0.855 | [35] 0.837 | [36] 0.755 | [37] 0.88 | [38] 0.886 | [39] 0.919 | [42] 1.04 | [43] 0.886 | [44] 0.756 | [45] 0.932 | [46] 0.886 | [48] 0.953 | [49] 0.904 | [50] 0.924 | [51] 0.77 | [53] 0.931 | [54] 0.797 | [55] 0.948 | [56] 0.864 | [58] 0.949 | [59] 0.927 | [60] 0.824 | [61] 0.868 | [62] 0.877 | [63] 0.912 | [64] 1.03 | [65] 0.914 | [66] 0.927 | [67] 0.919 | [68] 0.932
active: [1] 0.868 | [4] 0.862 | [5] 0.892 | [6] 0.896 | [7] 0.88 | [8] 0.89 | [9] 0.869 | [10] 0.877 | [12] 0.858 | [13] 0.865 | [14] 0.826 | [18] 0.881 | [19] 0.865 | [20] 0.899 | [22] 0.828 | [26] 0.644 | [30] 0.87 | [34] 0.885 | [40] 0.872 | [41] 0.671 | [47] 0.87 | [52] 0.845 | [57] 0.625
